Anthrax LF prot: Bacillus anthracis LF protease inhibitors, primary screen, biochemical, multiplex microsphere, MLPCN library; multiplex microsphere protease cleavage assay; inhibition, % at 10 µM; 360,000 tested, 0.12% active
Target sequence (P15917 whole entry, looked up): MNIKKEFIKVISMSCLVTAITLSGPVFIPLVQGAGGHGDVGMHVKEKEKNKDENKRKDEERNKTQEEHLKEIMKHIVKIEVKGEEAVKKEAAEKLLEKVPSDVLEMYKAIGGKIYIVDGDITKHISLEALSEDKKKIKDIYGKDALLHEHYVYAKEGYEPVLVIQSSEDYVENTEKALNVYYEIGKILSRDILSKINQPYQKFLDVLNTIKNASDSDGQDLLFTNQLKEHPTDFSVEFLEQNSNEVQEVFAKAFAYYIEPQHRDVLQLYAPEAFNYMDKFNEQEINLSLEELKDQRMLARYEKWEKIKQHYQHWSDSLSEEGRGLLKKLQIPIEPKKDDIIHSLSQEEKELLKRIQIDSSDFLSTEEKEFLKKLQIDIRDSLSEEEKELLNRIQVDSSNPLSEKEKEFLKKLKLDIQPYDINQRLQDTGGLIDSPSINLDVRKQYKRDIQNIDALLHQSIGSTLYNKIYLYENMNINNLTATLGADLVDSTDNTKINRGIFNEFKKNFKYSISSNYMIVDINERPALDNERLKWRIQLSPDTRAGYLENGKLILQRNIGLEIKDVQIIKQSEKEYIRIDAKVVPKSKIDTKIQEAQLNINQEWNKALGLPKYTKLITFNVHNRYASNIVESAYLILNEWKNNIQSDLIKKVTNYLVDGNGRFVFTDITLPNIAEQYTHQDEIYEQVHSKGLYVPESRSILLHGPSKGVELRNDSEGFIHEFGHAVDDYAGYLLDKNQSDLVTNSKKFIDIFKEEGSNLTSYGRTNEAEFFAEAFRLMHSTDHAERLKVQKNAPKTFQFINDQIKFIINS
BoNT A protease: BoNT/A light chain protease inhibitors, primary screen, biochemical, flow cytometry, MLPCN library. 360,000 tested, 0.17% active. inhibition, % at 10 µM. AID 588499, 2011. multiplex microsphere protease substrate cleavage
BoNT F protease: BoNT/F light chain protease inhibitors, primary screen, biochemical, flow cytometry, MLPCN library; 360,000 tested, 0.22% active; inhibition, % at 10 µM; Multiplex microsphere protease cleavage assay; Botulinum neurotoxin type F light chain protease (Clostridium botulinum); AID 588497, 2011; in the data active = inhibition above about 35%, passing the limit was not always enough; inconclusive = no clear call, values can overlap the other calls
PriA SSB inh: inhibitors of Klebsiella pneumoniae PriA binding to SSB C-terminal tail, primary screen, biochemical, AlphaScreen; PriA–SSB C-terminal tail interaction (Klebsiella pneumoniae); AlphaScreen SSBct-PriA binding, biotinylated peptide; inhibition, % at 33 µM; 430,000 tested, 0.6% active; AID 1272365, 2023; in the data active = inhibition mostly above about 37%, no sharp cut-off; inactive = mostly below about 20%
Bead autofluor: flagged as autofluorescent in microsphere protease counterscreen; compound autofluorescence counterscreen, microsphere flow cytometry; hits give high values; fluorescence intensity (concentration not given with the values); 360,000 tested, 3.1% active; in the data active = fluorescence intensity above about 16000; inconclusive = no clear call, values can overlap the other calls
Of the large screens only hits and unclear results are named; the others gave an inactive call. Compounds with a hit are over-represented: about 3.1% of the library has one in this group of screens. Cut-off read from the data, not from the text of the source, unless noted: active = inhibition above about 30%; inconclusive = no clear call, values can overlap the other calls; inactive = below that.

CCNc1nc(NCC)n2c(SCC(=O)Nc3ccc([N+](=O)[O-])cc3)nnc2n1	none (no result: Anthrax LF prot, BoNT A protease, BoNT F protease, Bead autofluor)
Cc1nc(-c2cccnc2)sc1C(N)=O	Bead autofluor 16867
O=c1c2ccccc2cnn1-c1ccc2ccccc2c1	Bead autofluor 23123
C[C@H]1CCC[C@@H](O)CCC/C=C/c2cc(O)cc(O)c2C(=O)O1	Bead autofluor 20416
COc1ccc(CNC(=O)N2CCCN(S(=O)(=O)c3cnn(C)c3)CC2)cc1OC	none (no result: Anthrax LF prot, BoNT A protease, BoNT F protease, Bead autofluor)
O=C(CSc1ccc(NC(=O)C2CC2)nn1)Nc1ccc(OC(F)(F)F)cc1	none (no result: Anthrax LF prot, BoNT A protease, BoNT F protease, Bead autofluor)
COc1ccccc1[C@@H](C#N)N(C)C	none (no result: Anthrax LF prot, BoNT A protease, BoNT F protease, Bead autofluor)
COc1ccc(CCNCCC(c2ccccc2)c2ccccc2)cc1OC	none (no result: PriA SSB inh)
COc1ccc(SCCC(=O)Nc2ccc3sccc3c2)cc1	PriA SSB inh 43 (no result: Anthrax LF prot, BoNT A protease, BoNT F protease, Bead autofluor)
NC(=O)c1ccc(NC(=O)Cn2c(-c3ccncc3)nc3ccccc32)cc1	none (no result: Anthrax LF prot, BoNT A protease, BoNT F protease, Bead autofluor)
COc1ccc(C(=O)Cc2ccc(OC)c(OC)c2)cc1	none
c1ccc(-c2nc(-c3ccccn3)c(-c3ccccn3)nc2-c2ccccn2)nc1	none (no result: Anthrax LF prot, BoNT A protease, BoNT F protease, Bead autofluor)
Cc1nn(CCc2n[nH]c(=S)n2-c2ccc(F)cc2)c(C)c1[N+](=O)[O-]	none
CCOC(=O)c1c(C)c(C(=O)NCCOC)c(C)n1CC	Bead autofluor 23521
C=CCNC(=S)NNC(=O)c1cccn(Cc2ccc(Cl)cc2Cl)c1=O	BoNT A protease inconclusive, Bead autofluor 22647
Cn1c(SCC(=O)N2CCOCC2)nnc1-c1ccc(Cl)cc1Cl	Bead autofluor 23071
CC1(C)C(c2ccccc2)=NC(c2cccnc2)N1O (stereo unspecified)	BoNT A protease inconclusive, Bead autofluor 21816
O=C(NCCCN1CCN(Cc2ccccc2)CC1)C1CCN(S(=O)(=O)N2CCC3(CC2)OCCO3)CC1	Bead autofluor 21569
CC(C)(Oc1ccc(Cl)cc1)C(=O)N(Cc1ccsc1)Cc1ccco1	none (no result: Anthrax LF prot, BoNT A protease, BoNT F protease, Bead autofluor)
COCCCN(C(=O)c1ccccc1)c1nc(-c2ccc(OC)cc2)cs1	none
CC(C)(C)c1ccc(-c2nn(CCC#N)cc2C=NO)cc1	none (no result: Anthrax LF prot, BoNT A protease, BoNT F protease, Bead autofluor)
CC(=O)C1C(c2ccc3ncccc3c2)NC(=O)NC1(O)C(F)(F)F (stereo unspecified)	Bead autofluor 22750
Cc1ccc2c(c1)CCCN2C(=O)C1CCCO1 (stereo unspecified)	Bead autofluor 22991
CCCS(=O)(=O)NCCOc1ccc2nnc(-c3ccccc3OC)n2n1	none (no result: Anthrax LF prot, BoNT A protease, BoNT F protease, Bead autofluor)
CCOc1ccccc1-c1noc(Cn2c(=O)n(C(C)C)c(=O)c3ccccc32)n1	none (no result: Anthrax LF prot, BoNT A protease, BoNT F protease, Bead autofluor)
COc1cc(OC)cc(C(=O)NC2CCN(Cc3nnnn3Cc3ccc(F)cc3)CC2)c1	none
CCOC(=O)Cn1c2ccccc2n2nc(CCC(=O)O)c(=O)nc12	none
Cc1ccnc(Nc2ccc(NCCNC(=O)c3ccc(Br)o3)nn2)c1	PriA SSB inh 62 (no result: Anthrax LF prot, BoNT A protease, BoNT F protease, Bead autofluor)
CC(=O)NC(c1ccccc1)c1cccnc1 (stereo unspecified)	Bead autofluor 16197
COc1cccc(-n2nnc3c(SCC(=O)Nc4cc(C)on4)ncnc32)c1	none (no result: Anthrax LF prot, BoNT A protease, BoNT F protease, Bead autofluor)
O=C(Nc1ccc(Nc2ccc(-n3cccn3)nn2)cc1)Nc1cccc(F)c1	PriA SSB inh 36 (no result: Anthrax LF prot, BoNT A protease, BoNT F protease, Bead autofluor)
CC(=O)Nc1ccc(NC(=O)[C@@H](NC(=O)N2CC3C[C@H](C2)Cn2c3cccc2=O)C(C)C)cc1	none (no result: Anthrax LF prot, BoNT A protease, BoNT F protease, Bead autofluor)
CCn1c(CC(=O)Nc2ccc(C)cc2)nnc1SCC(=O)NCCc1ccccc1	Bead autofluor 24526
CCn1nc(C)cc1C(=O)Nc1nnc(-c2ccc(S(C)(=O)=O)cc2)o1	none (no result: Anthrax LF prot, BoNT A protease, BoNT F protease, Bead autofluor)
CCc1c(C)nc(N)nc1N1N=C1SCC#N	Bead autofluor 22462
COc1cc(NC(=O)Nc2ccccc2OC)c(OC)cc1NC(=O)CN1CCCCC1	none
Cc1nc(-n2cccc2)sc1C(=O)NCCn1nc(C(F)(F)F)n(C)c1=O	none (no result: Anthrax LF prot, BoNT A protease, BoNT F protease, Bead autofluor)
CC(C)N(Cc1ccccc1)C(=O)c1cnc2n(c1=O)CCS2	none
Cc1nc2ccc(NC(=S)NC(C)C)cc2nc1C	Bead autofluor 22287
Cc1ccc(S(=O)(=O)Nc2ccc3nc(N)sc3c2)cc1	BoNT A protease inconclusive, Bead autofluor 19122
O=C(c1cc(-c2cccnc2)nc2ccccc12)N1CCC2(CC1)OCCO2	Bead autofluor 19594
O=C(NC1CCCCC1)c1noc2c1CCCCC2	Bead autofluor 22953
COc1ccc(C(=O)N(CC2CCCO2)C(C(=O)NC2CCCC2)c2ccc(Cl)cc2)cc1OC (stereo unspecified)	Bead autofluor 21196
CC(C)CCNC(=O)C(c1ccco1)N(CCCO)C(=O)Cn1nnc(-c2ccc(F)cc2)n1 (stereo unspecified)	none
Cc1cc(NC(=O)c2cc3ccccc3o2)n(-c2nc3c(cnn3-c3cccc(C)c3C)c(=O)[nH]2)n1	none (no result: Anthrax LF prot, BoNT A protease, BoNT F protease, Bead autofluor)
O=C(c1cc2cc(F)ccc2s1)N1C2CCC1CC(S(=O)(=O)c1ccccc1)C2 (stereo unspecified)	PriA SSB inh 77.0 (no result: Anthrax LF prot, BoNT A protease, BoNT F protease, Bead autofluor)
CCOC(=O)c1sc2cc([N+](=O)[O-])cc(SCC(C)C)c2c1N	BoNT A protease 32, Bead autofluor 20038
COc1ccc(C2SCC(=O)Nc3c2c(C)nn3-c2ccccc2)cc1OC (stereo unspecified)	Bead autofluor 23949
O=C(NCc1ccc(F)cc1)c1cnn2ccccc12	PriA SSB inh 104
Cc1nn(CCOc2ccccc2)c(=O)n1-c1ccccc1	Bead autofluor 22975
O=C(CCCn1nc(-c2cccnc2)ccc1=O)NCc1ccc(F)cc1	none (no result: Anthrax LF prot, BoNT A protease, BoNT F protease, Bead autofluor)
CCOC(=O)c1ccc2c(c1)nc(COc1ccc(OC)cc1)n2CC	Bead autofluor 16133
CCOC(=O)Cn1nc(C2CC2)n(-c2ccccc2)c1=O	none (no result: Anthrax LF prot, BoNT A protease, BoNT F protease, Bead autofluor)
COc1ccc(CC(=O)NC2CCN(Cc3nnnn3C(C)(C)C)CC2)cc1OC	BoNT A protease inconclusive, Bead autofluor 20961
O=C(Nc1cccc(Cl)c1Cl)C1CCN(c2ncccn2)CC1	Bead autofluor 22389
CCCc1c(O)nc(SCCN(CC)CC)n(C(=O)c2ccccc2)c1=O	Bead autofluor 23987
COc1cc(C(=O)N2CCC(NC(=O)C(Cc3ccc(C)cc3)NC(C)=O)CC2)cc(OC)c1OC (stereo unspecified)	Bead autofluor 22816
Cc1ccc(S(=O)(=O)N(C)CCCC(=O)Nc2ccc3c(c2)Cc2ccccc2-3)cc1	none (no result: Anthrax LF prot, BoNT A protease, BoNT F protease, Bead autofluor)
CC(=O)c1ccc(NC(=O)Cc2cccs2)cc1	BoNT F protease inconclusive
Cc1cc(OCC(=O)C(C)(C)C)c2c(-c3ccccc3)cc(=O)oc2c1	none
COc1ccc(C(OC(=O)c2c(C)noc2C)C(=O)NC2CCCC2)cc1 (stereo unspecified)	Bead autofluor 19678
O=S(=O)(Nc1ccc2c(c1)OCO2)c1ccccc1	BoNT A protease inconclusive, Bead autofluor 23731
COc1ccc(-c2nn(-c3ccccc3)cc2C(=O)O)cc1OC	none
Oc1ccc(CN2CCc3ccccc3C2)c2cccnc12	PriA SSB inh 101, Bead autofluor 16689
COc1cccc(=O)c2c(C)n(-c3cc(C)cc(C)c3)c(C)c12	Bead autofluor 20048
CCCCC(=O)NC(c1ccc(OC)c(OC)c1)c1c(O)ccc2ccccc12 (stereo unspecified)	none
Cc1cc(C)n(CCO)n1	none (no result: Anthrax LF prot, BoNT A protease, BoNT F protease, Bead autofluor)
Cc1cccc(Cn2ncc(Cl)c(Cl)c2=O)c1	Bead autofluor 16414
CC(C)NS(=O)(=O)c1ccc(OCC(=O)N2CCN(Cc3ccc4c(c3)OCO4)CC2)c(Cl)c1	Bead autofluor 20603
CCC(=NCc1ccccc1)c1c(C(F)(F)F)[nH]n(-c2nc3ccccc3s2)c1=O	Bead autofluor 16663
COc1cccc(-n2c(C)c3c(OC)cccc(=O)c3c2C)c1	none
